Inconclusive results are not listed. Calls of active or inactive are those of the source. Calls follow the shape of the dose curve; as a rule, active = well fitted curve in the direction sought with a large enough effect in the signal ratio, with a control signal flat (not every such curve was filed as active); inconclusive = small, poorly fitted or top-dose-only effect, or effect the other way, or a change in a side signal; inactive = no such curve, though single readings can be large or run the other way; the % refers to the signal ratio.
Target: Androgen receptor (Homo sapiens) (UniProt P10275)
Assay: qHTS assay for small molecule antagonists of androgen receptor signaling (AID 588516)
Settings: AR-UAS-bla HEK293, beta-lactamase ratio, antagonist mode, 16 h; series mostly up to 76.8 µM
Summary of the method: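 Antagonist-mode qHTS: inhibition of R1881 (10 nM)-driven beta-lactamase expression in GripTite HEK 293 cells is measured after 16 h; values are Hill-derived IC50s normalized between R1881 and DMSO wells.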

Chain of Androgen receptor (Homo sapiens) (P10275 whole entry, looked up): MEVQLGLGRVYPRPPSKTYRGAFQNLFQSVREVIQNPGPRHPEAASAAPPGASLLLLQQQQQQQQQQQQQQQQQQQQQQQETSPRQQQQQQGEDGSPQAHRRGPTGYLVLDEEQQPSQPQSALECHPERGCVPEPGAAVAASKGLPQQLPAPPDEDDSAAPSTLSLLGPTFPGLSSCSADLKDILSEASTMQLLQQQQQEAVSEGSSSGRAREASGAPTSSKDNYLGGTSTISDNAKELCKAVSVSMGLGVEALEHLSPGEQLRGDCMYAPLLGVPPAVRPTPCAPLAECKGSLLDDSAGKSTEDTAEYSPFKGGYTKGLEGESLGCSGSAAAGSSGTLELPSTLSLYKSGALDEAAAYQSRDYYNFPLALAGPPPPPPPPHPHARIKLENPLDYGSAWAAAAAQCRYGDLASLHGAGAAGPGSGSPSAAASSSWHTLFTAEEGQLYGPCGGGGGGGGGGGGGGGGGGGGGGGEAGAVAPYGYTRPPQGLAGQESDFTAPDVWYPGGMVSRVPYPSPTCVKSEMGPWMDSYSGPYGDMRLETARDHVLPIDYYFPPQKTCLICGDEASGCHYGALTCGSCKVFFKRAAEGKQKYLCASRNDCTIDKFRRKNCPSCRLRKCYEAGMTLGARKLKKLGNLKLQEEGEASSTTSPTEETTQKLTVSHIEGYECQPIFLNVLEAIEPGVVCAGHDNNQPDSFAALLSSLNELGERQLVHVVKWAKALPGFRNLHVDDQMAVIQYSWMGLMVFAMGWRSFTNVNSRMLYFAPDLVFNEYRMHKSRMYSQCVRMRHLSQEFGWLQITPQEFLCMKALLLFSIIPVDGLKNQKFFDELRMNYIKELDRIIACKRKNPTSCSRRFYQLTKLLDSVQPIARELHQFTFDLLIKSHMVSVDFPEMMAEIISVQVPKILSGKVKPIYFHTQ

CC1=C2[C@H](/C=C(\C)C(=O)O)CC[C@@H](C)[C@H]2CC1
outcome: inactive

Source: PubChem BioAssay (NCATS)
